The source of these data is the supplement of paper PMC10121225.

Counter-ions that a name gives are not always drawn.
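Note: immunostained co-cultures imaged by high-content microscopy, Z-score per plate against mean and SD of 0.1% DMSO wells, compounds added on differentiation day 18, analysed day 21.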

The subject of this assay is hN + hpA co-culture (H1 iNGN2 human neurons + human primary astrocytes). Kind of assay: presynaptic density (SYNAPSIN1 puncta per MAP2 neurite area), Z-score vs DMSO controls; higher = more presynaptic puncta (synapse-promoting). The settings on record: 3 µM; 72 h.
Regarding `Oc1ccc2ccccc2c1SSc1c(O)ccc2ccccc12` [1-1-Dithiodi-2-naphthtol], the “presynaptic density (Z-score)” value was -0.787.

Regarding `CN1CC(=O)N2[C@H](c3ccc4c(c3)OCO4)c3[nH]c4ccccc4c3C[C@@H]2C1=O` [Tadalafil], the “presynaptic density (Z-score)” value was -0.533. `CC(C=CC(=O)NO)=CC(C)C(=O)c1ccc(N(C)C)cc1` (centres undefined) [Trichostatin A (TSA)]: the “presynaptic density (Z-score)” value was found to be 11.2. For `CCc1c2c(nc3ccc(OC(=O)N4CCC(N5CCCCC5)CC4)cc13)-c1cc3c(c(=O)n1C2)COC(=O)[C@]3(O)CC` [Irinotecan], the “presynaptic density (Z-score)” value is -0.725.

Consider `CCn1c(N)c(C(=O)NC)c(=O)c2ccc(C#CC(C)(O)COC)nc21` (centres undefined), for which the “presynaptic density (Z-score)” value amounted to 0.325.

On to `CCOC(=O)N1CCC(=C2c3ccc(Cl)cc3CCc3cccnc32)CC1` [Loratadine], for which the “presynaptic density (Z-score)” value came out at 1.78. For `CNC(=C[N+](=O)[O-])NCCSCc1ccc(CN(C)C)o1` [Ranitidine], the “presynaptic density (Z-score)” value was -0.33. Regarding `O=C(O)/C=C/c1ccc(Cn2ccnc2)cc1` [Ozagrel HCl], the “presynaptic density (Z-score)” value is -0.679.

Regarding `CC(NC(=O)c1ccccc1N=Cc1c(O)ccc2ccccc12)c1ccccc1` (centres undefined), the “presynaptic density (Z-score)” value amounted to 0.165.

For the compound `Cc1cnc(-c2cc(N3CCN(C(=O)CCS(C)(=O)=O)CC3)ncc2Cl)c(C)c1`, the “presynaptic density (Z-score)” value is -1.22. On to `CCc1cc(Nc2nccc(-c3c(-c4ccc(OC)c(C(=O)Nc5c(F)cccc5F)c4)nc4ccccn34)n2)c(OC)cc1N1CCC(N2CCN(S(C)(=O)=O)CC2)CC1`, for which the “presynaptic density (Z-score)” value was found to be 0.31. As for `COc1cc(OC)c(NC(=O)Nc2cc(C)on2)cc1Cl`, the figure is -0.694; as for `O=C(O)/C=C/c1ccc(Cn2ccnc2)cc1` [Ozagrel], -0.554. Next, `CNC(=O)c1ccc2cc([C@@]3(O)CCn4cncc43)ccc2c1` [TAK-700 (Orteronel)]: 0.215. Turning to `O=C1NC(=O)/C(=C/c2ccc(-c3ccc(F)cc3O)o2)S1`, the “presynaptic density (Z-score)” value turned out to be 0.652.

On to `CC(C)NC[C@@H](C(=O)N1CCN(c2ncnc3c2[C@H](C)C[C@H]3O)CC1)c1ccc(Cl)cc1`, for which the “presynaptic density (Z-score)” value was -0.322. Regarding `O=C(Nc1cccc(Nc2ncc(Br)c(NCCc3cnc[nH]3)n2)c1)N1CCCC1`, the “presynaptic density (Z-score)” value was -0.439.

Consider `COc1ccccc1N1CCN(CC(O)COc2cccc3ccccc23)CC1` (centres undefined), for which the “presynaptic density (Z-score)” value is -0.464.

`Cc1cn(-c2cc(NC(=O)c3ccc(C)c(Nc4nccc(-c5cccnc5)n4)c3)cc(C(F)(F)F)c2)cn1` [Nilotinib (AMN 107 or Tasigna)]: the “presynaptic density (Z-score)” value was -1.02.

On to `Cc1ccc(S(=O)(=O)OCC(=O)Nc2ccc(C(=O)O)c(O)c2)cc1`, for which the “presynaptic density (Z-score)” value was -0.554. With `CC(=O)c1c(C)c2cnc(Nc3ccc(N4CCNCC4)cn3)nc2n(C2CCCC2)c1=O`, the “presynaptic density (Z-score)” value was -0.609.

Turning to `COc1cc(F)c(F)c(Nc2ccc(I)cc2F)c1NS(=O)(=O)C1(CC(O)CO)CC1` (centres undefined) [Refametinib (RDEA119], the “presynaptic density (Z-score)” value stood at 0.433.

In the case of `CCc1c(C(=O)NCCc2ccc(N3CCCCC3)cc2)[nH]c2ccc(Cl)cc12`, the “presynaptic density (Z-score)” value was -0.684. `CNCc1ccc(-c2cc(-c3nc(-c4ccc(S(=O)(=O)C(C)C)cc4)cnc3N)on2)cc1`: the “presynaptic density (Z-score)” value was -1.03. Take `CC[C@H](NC(=O)[C@H](C)NC)C(=O)N1C[C@@H](O)C[C@H]1Cc1c(-c2[nH]c3cc(F)ccc3c2C[C@@H]2C[C@H](O)CN2C(=O)[C@H](CC)NC(=O)[C@H](C)NC)[nH]c2cc(F)ccc12` [Birinapant]: the “presynaptic density (Z-score)” value turned out to be 0.314. Turning to `CCc1cccc2c3c([nH]c12)C(CC)(CC(=O)O)OCC3` (centres undefined) [Etodolac], the “presynaptic density (Z-score)” value was -1.87. For `CC(C)NCCCn1c(Sc2cc3c(cc2I)OCO3)nc2c(N)ncnc21`, the “presynaptic density (Z-score)” value was -0.039. In the case of `CN1CCC[C@@H]1CCO[C@](C)(c1ccccc1)c1ccc(Cl)cc1` [Clemastine], the “presynaptic density (Z-score)” value is -0.781.

On to `NC(=O)C1CCCc2c1[nH]c1ccc(Cl)cc21` (centres undefined) [6-Chloro-2,3,4,9-tetrahydro-1H-carbazole-1-carboxamide], for which the “presynaptic density (Z-score)” value worked out at 0.159. As for `Nc1ccc(C(=O)O)c(O)c1` [Sodium 4-Aminosalicylate], the figure is 0.294; as for `COc1ccc2c(c1)c(CC(=O)N1CCOCC1)c(C)n2C(=O)c1ccc(Cl)cc1`, -0.448; as for `C=CCn1c(=O)c2cnc(Nc3ccc(N4CCN(C)CC4)cc3)nc2n1-c1cccc(C(C)(C)O)n1`, 1.16. Consider `O=C(Nc1ccccc1)c1cc([N+](=O)[O-])ccc1Cl`, for which the “presynaptic density (Z-score)” value was -0.00538. As for `Nc1nc(N)c2nc(-c3cccc(O)c3)c(-c3cccc(O)c3)nc2n1`, the figure is 1.05; as for `C1=N/C2=N/c3ccc(OCCN4CCCC4)c(c3)COC/C=C/COCc3cccc(c3)C(=C1)N2` [Pacritinib (SB1518)], -1.08. Turning to `COc1ccc2cc(-c3nc(-c4ccc([S+](C)[O-])cc4)[nH]c3-c3ccncc3)ccc2c1` (centres undefined) [Tie2 kinase inhibitor], the “presynaptic density (Z-score)” value was -0.787. Next, `Cc1cc(-c2ccc(CC(=O)Nc3ccc(-c4cccnc4)cc3)cc2)ccn1`: 0.0884. `O=C(O)c1ccc(Nc2ncc3c(n2)-c2ccc(Cl)cc2C(c2c(F)cccc2F)=NC3)cc1`: the “presynaptic density (Z-score)” value was -0.286. For `COC1CCN(C(=O)c2cc(Cc3n[nH]c(=O)c4ccccc34)ccc2F)CC1`, the “presynaptic density (Z-score)” value stood at 0.144.
